The results in this text go back to PubChem BioAssay AID1159607 (Small Molecule Screening Facility, UW Madison, 2016).

Screen size: about 70,000 compounds; about 400 (0.57%) were called active. The full list was thinned out, with actives kept by preference. A number with no mark means an inactive call. Cut-off read from the data, not from the text of the source: active = FP signal below about 40; inactive = the rest.

The assay has as its system RMI core complex (RMI1/RMI2) binding to FANCM MM2 peptide, human. Briefly: disruptors of RMI1/RMI2 association with MM2 peptide – biochemical, fluorescence polarization, human, primary screen (AID 1159607). The conditions noted are these: RMI core complex with F-MM2 peptide, at 33 µM, stronger effect = lower value. (In general: Polarisation of emitted light reports the rotation of a fluorescent probe.)
With `CCc1nnc(C2CCN(S(C)(=O)=O)CC2)s1`, the FP signal (polarization) is 60. Consider `O=C(Cc1csc(Nc2ccc(F)cc2)n1)NCc1ccccn1`, for which the FP signal (polarization) is 9 (active). Next, `CCCOc1ccc(Cn2c3ccccc3c3nc4ccccc4nc32)cc1`: 60; `CCn1cc(NC(=O)N2CCc3ccccc32)c2ccccc21`: 53. In the case of `O=C(COc1ccc(Cl)cc1Cl)Nc1nnc(SCC(=O)Nc2nnc(-c3cccc([N+](=O)[O-])c3)s2)s1` it was 16 (active); in that of `CN(C)c1ccc(C=NS(=O)(=O)c2cccs2)cc1`, 57. In the case of `COc1ccc(-c2cc(=O)n(CC(=O)N3CCN(c4ccccc4OC)CC3)cn2)cc1` it was 65; in that of `O=C(CN1C(=O)c2ccccc2C1=O)Nc1nnc(-c2ccco2)o1`, 63. `C=CCc1cccc2cc(C(=O)Nc3cc(OC)c(Cl)cc3OC)c(=O)oc12`: the FP signal (polarization) was 60. Next, `O=C(CCn1cncn1)N1CCN(C(=O)N2CCOCC2)CC1`: 63; `Nc1cc(-c2ccccc2)no1`: 63; `COC(=O)Nc1ccc2c(c1)C(=O)N(C)c1ccccc1O2`: 57. As for `O=C(NCCN1CCN(c2ccc(F)cc2)CC1)C(=O)NC1CC1`, the FP signal (polarization) was 62. In the case of `O=C(NCCC1=CCCCC1)C(=O)NCC(c1ccco1)N1CCOCC1` (stereo not drawn) it was 57; in that of `Cc1nnc(SCc2ccccc2[N+](=O)[O-])s1`, 61; in that of `Cc1cc(C)c2nc(N(CCn3cccn3)C(=O)c3cc4ccccc4o3)sc2c1`, 66. As to `COc1cccc2cc(-c3cc(=O)oc4cc(OCC(=O)OC(C)(C)C)ccc34)c(=O)oc12`, the FP signal (polarization) was 67.

`COc1ccc(CC(=O)Nc2ccc(SCC(=O)N3CCCC3)nn2)cc1OC`: the FP signal (polarization) was 61. As to `Cc1cccn2c(=O)c(/C=C3\SC(=S)N(C)C3=O)c(NCc3ccc4c(c3)OCO4)nc12`, the FP signal (polarization) is 42. In the case of `O=C(Nc1ccc([N+](=O)[O-])cc1)Nc1nc(-c2nc3ccccc3s2)cs1` it was 65. In the case of `O=C(Cn1cnc(-c2ccc(F)cc2)cc1=O)N1CCN(c2cccc(Cl)c2)CC1` it was 70; in that of `O=C(CSc1nnc(NC(=O)c2ccc(Br)o2)s1)Nc1cc(C(F)(F)F)ccc1Cl`, 64.

For the molecule `Cc1ccc2nc(N(CCN(C)C)C(=O)c3ccc(S(=O)(=O)N4CCCCCC4)cc3)sc2c1`, the FP signal (polarization) is 90.
